# Active and inactive are the calls of the source. Entries that show only a call come without a potency. Calls come from the whole dose curve; as a rule, active = well fitted curve in the direction sought with a large enough effect in the repeat runs; inconclusive = weak or mixed curves; inactive = flat fitted curve, though single readings scatter.
# Assay: qHTS assay to test for compound auto fluorescence at 460 nm (blue) in HepG2 cell free culture (AID 720685)
# Conditions: Cell-free culture medium, blue autofluorescence 405/460 nm; series mostly up to 91.3 µM
# Text: U.S. Tox21 Program National Center for Advancing Translational Sciences [NCATS] NIH Chemical Genomics Center [NCGC] U.S. Environmental Protection Agency [EPA] National Institutes of Environmental Health Sciences [NIEHS] National Toxicology Program [NTP] U.S. Food and Drug Administration [FDA] Tox21 Assay Overview: Compound auto fluorescence often interferes with screening of the compound library against various biological targets and signaling pathways. Some of these compounds may have fluorophoric properties. Such properties may interfere with the assay outputs resulting in false positives and/or negatives. To decrease such complications and ensure the compound activities are relevant in terms of biological response, the Tox21 10K compound library was screened for auto fluorescence. From the fluorophores used as reporter signals in our screening assays, the auto fluorescence equivalencies of compounds against three fluorophores have been evaluated: Triamterene, Fluorescein and Rose Bengal sodium for blue, green and red fluorescence, respectively. The fluorescence intensities were measured using Excitation/Emission wavelengths at 405/460nm, 485/535nm and 540/590nm for blue, green and red labels, respectively. This assay includes the blue fluorescence data.
# Tox21 Assay Protocol Summary: 5 uL of culture medium (MEM containing 10% FBS) per well was dispensed into black wall/clear bottom 1536-well plates using a Multidrop Combi Dispenser (ThermoFisher Scientific, Waltham, MA). After 23 nL compound or DMSO vehicle was transferred into assay plate by a pintool work station (Kalypsys, San Diego, CA), fluorescence intensities in the assay plates were measured by an Envision (PerkinElmer, Shelton, CT) plate reader using three labels for measuring blue, green and red fluorescence at […] 460, 535 and 590nm respectively.
# Potency is the fitted concentration of half-maximal effect; tags give direction and shape of the fitted curve or compound fluorescence and quenching.
Structure (SMILES),Potency,"fluorescence, % of fluorescent control"
Cc1ccc(C(=O)O)cc1,inactive,
Nc1nc(-c2ccccc2)cs1,inactive,
COc1cc(C)ccc1O,inactive,
CN1CCC[C@@H]1CCO[C@](C)(c1ccccc1)c1ccc(Cl)cc1,inactive,
Sc1nc2ccccc2s1,inactive,
C[Si](Cl)(c1ccccc1)c1ccccc1,inactive,
CCOC(=O)Cn1cccc1-c1nc(-c2ccc(OC)cc2)c(-c2ccc(OC)cc2)s1,inactive,
Nc1cc(Cl)c(O)c(Cl)c1,inactive,
O=C(O)c1cc(N=Nc2ccc([N+](=O)[O-])cc2)ccc1O,inactive,
CCC(C)n1ncn(-c2ccc(N3CCN(c4ccc(OC[C@H]5CO[C@](Cn6cncn6)(c6ccc(Cl)cc6Cl)O5)cc4)CC3)cc2)c1=O (stereo not given in full),inactive,
CCc1cccc(CC)c1NC(=O)CN(CC(=O)O)CC(=O)O,,-0.0593% [at 18.6 µM] (inactive)
Oc1ccccc1O,inactive,
Oc1cc(Cl)cc(Cl)c1Cl,inactive,
COc1cc2nc(N3CCN(C(=O)c4ccco4)CC3)nc(N)c2cc1OC,inactive,
Cc1cc(C(C#N)c2ccc(Cl)cc2)c(Cl)cc1NC(=O)c1cc(I)cc(I)c1O (stereo not given),inactive,
CCCCCCCCCCC[C@@H](C[C@@H]1OC(=O)[C@H]1CCCCCC)OC(=O)[C@H](CC(C)C)NC=O,inactive,
O=[N+]([O-])c1cccc(C(F)(F)F)c1,inactive,
CN(C)C(=O)COC(=O)Cc1ccc(OC(=O)c2ccc(N=C(N)N)cc2)cc1,inactive,
CCCCC(CC)COC(=O)CCCCC(=O)OCc1ccccc1 (stereo not given),inactive,
CCn1c2ccccc2c2cc([N+](=O)[O-])ccc21,inactive,

Structure (SMILES),Potency,"fluorescence, % of fluorescent control"
Cl[Si](Cl)(c1ccccc1)c1ccccc1,inactive,
Cc1nc(-c2ccc(Cl)cc2)oc1COC(C)(C)C(=O)O,inactive,
O=C1OC2(c3ccc(O)cc3Oc3cc(O)ccc32)c2ccc(N=C=S)cc21,inactive,
CCC(COC(=O)CCS)(COC(=O)CCS)COC(=O)CCS,inactive,
CC(C)(c1cc(Br)c(OCC(Br)CBr)c(Br)c1)c1cc(Br)c(OCC(Br)CBr)c(Br)c1 (stereo not given),inactive,
Cc1ccc(O)c(N)c1,inactive,
OC[C@H]1O[C@H](O[C@H]2O[C@H](CO)[C@@H](O)[C@H](O)[C@H]2O)[C@H](O)[C@@H](O)[C@@H]1O,inactive,
c1ccsc1,inactive,
CCCC[P+](C)(CCCC)CCCC,inactive,
CCC(=O)OC(=O)CC,inactive,
Cc1cc(=O)oc2cc(O)cc(O)c12,39.8 µM [fluorescent] (active),
C=Cc1ccccc1C=C,inactive,
O[C@@H]([C@H](O)[C@H](O)CBr)[C@H](O)CBr,inactive,
NC(=S)NC(N)=S,inactive,
CCCNCCC,inactive,
CCC(C)(CCC(C)C)C(=O)[O][Sn]([CH3])([CH3])[O]C(=O)C(C)(CC)CCC(C)C (stereo not given),inactive,
COc1c(C)c2c(c(O)c1C/C=C(\C)CCC(=O)OCCN1CCOCC1)C(=O)OC2,inactive,
O=C(O)c1cc(=O)c2ccccc2o1,inactive,
CC1(C)CC(O)CC(C)(C)N1,inactive,
O=[N+]([O-])c1ccc(O)cc1C(F)(F)F,inactive,

# Source: PubChem BioAssay (Tox21)
